# Reference: PubChem BioAssay AID1159580 (chemical genetic matrix, 2015)
# Out of some 5,500 compounds screened, about 2,000 (36%) were called active. Roughly 18% stayed inconclusive and do not appear here. The list shows a part of the results. A number with no mark means an inactive call. Cut-off read from the data, not from the text of the source: active = normalized growth mostly below about 0.91 (no sharp cut-off); inconclusive = no clear call, values can overlap the other calls; inactive = mostly above about 0.92.
# Test: chemical genetic growth profiling, strain panel (AID 1159580);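 note: tested at 20 µM; growth read once vehicle control cultures reached saturation at 30 °C; 1 = growth at the plate median or of vehicle wells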
# Conditions: growth OD
# [1] = S. cerevisiae deletion strains, locus YDL101C, strain DUN1, stronger effect = lower value
# [2] = S. cerevisiae deletion strains, locus YHR030C, strain SLT2, stronger effect = lower value
# [3] = S. cerevisiae deletion strains, locus YAL013W, strain DEP1, stronger effect = lower value
# [4] = S. cerevisiae deletion strains, locus YBR229C, strain ROT2, stronger effect = lower value
# [5] = S. cerevisiae deletion strains, locus YCL061C, strain MRC1, stronger effect = lower value
# [6] = S. cerevisiae deletion strains, locus YDL134C, strain PPH21, stronger effect = lower value
# [7] = S. cerevisiae deletion strains, locus YDR150W, strain NUM1, stronger effect = lower value
# [8] = S. cerevisiae deletion strains, locus YEL061C, strain CIN8, stronger effect = lower value
# [9] = S. cerevisiae deletion strains, locus YGR078C, strain PAC10, stronger effect = lower value
# [10] = S. cerevisiae deletion strains, locus YHR087W, strain rtc3, stronger effect = lower value
# [11] = S. cerevisiae deletion strains, locus YJR043C, strain POL32, stronger effect = lower value
# [12] = S. cerevisiae deletion strains, locus YJR075W, strain HOC1, stronger effect = lower value
# [13] = S. cerevisiae deletion strains, locus YKL190W, strain CNB1, stronger effect = lower value
# [14] = S. cerevisiae deletion strains, locus YLR039C, strain RIC1, stronger effect = lower value
# [15] = S. cerevisiae deletion strains, locus YLR058C, strain SHM2 (second series), stronger effect = lower value
# [16] = S. cerevisiae deletion strains, locus YLR085C, strain ARP6, stronger effect = lower value
# [17] = S. cerevisiae deletion strains, locus YLR262C, strain YPT6, stronger effect = lower value
# [18] = S. cerevisiae deletion strains, locus YML094W, strain GIM5, stronger effect = lower value
# [19] = S. cerevisiae deletion strains, locus YMR219W, strain ESC1, stronger effect = lower value
# [20] = S. cerevisiae deletion strains, locus YMR263W, strain SAP30, stronger effect = lower value
# [21] = S. cerevisiae deletion strains, locus YNL153C, strain GIM3, stronger effect = lower value
# [22] = S. cerevisiae deletion strains, locus YNL298W, strain CLA4 (second series), stronger effect = lower value
# [23] = S. cerevisiae deletion strains, locus YNL322C, strain KRE1, stronger effect = lower value
# [24] = S. cerevisiae deletion strains, locus YNR030W, strain Alg12, stronger effect = lower value
# [25] = S. cerevisiae deletion strains, locus YPL055C, strain LGE1, stronger effect = lower value
# [26] = S. cerevisiae deletion strains, locus YPL241C, strain CIN2, stronger effect = lower value
# [27] = S. cerevisiae deletion strains, locus YPR135W, strain CTF4, stronger effect = lower value
# [28] = S. cerevisiae strains, strain wild type, stronger effect = lower value
# [29] = S. cerevisiae deletion strains, locus YOL006C, strain TOP1, stronger effect = lower value
compound,measurement,setting,value
Cc1c(S(=O)(=O)Nc2cccc([N+](=O)[O-])c2)sc2ccc(Cl)cc12,normalized growth,"S. cerevisiae deletion strains, locus YAR019C, strain CDC15, stronger effect = lower value",0.965
same,normalized growth,"S. cerevisiae deletion strains, locus YBL105C, strain PKC1, stronger effect = lower value",0.973
same,normalized growth,"S. cerevisiae deletion strains, locus YBR135W, strain CKS1, stronger effect = lower value",0.968
same,normalized growth,"S. cerevisiae deletion strains, locus YBR136W, strain MEC1, stronger effect = lower value",0.973
same,normalized growth,"S. cerevisiae deletion strains, locus YBR160W, strain CDC28, stronger effect = lower value",0.967
same,normalized growth,"S. cerevisiae deletion strains, locus YDL017W, strain CDC7, stronger effect = lower value",0.972
same,normalized growth,"S. cerevisiae deletion strains, locus YDL028C, strain MPS1, stronger effect = lower value",0.979
same,normalized growth,[1],0.963
same,normalized growth,"S. cerevisiae deletion strains, locus YDL108W, strain KIN28, stronger effect = lower value",0.981
same,normalized growth,"S. cerevisiae deletion strains, locus YDL132W, strain cdc53, stronger effect = lower value",0.955
same,normalized growth,"S. cerevisiae deletion strains, locus YDL214C, strain PRR2, stronger effect = lower value",0.991
same,normalized growth,"S. cerevisiae deletion strains, locus YDR052C, strain DBF4, stronger effect = lower value",0.958
same,normalized growth,"S. cerevisiae deletion strains, locus YDR054C, strain cdc34, stronger effect = lower value",0.969
same,normalized growth,"S. cerevisiae deletion strains, locus YDR226W, strain ADK1, stronger effect = lower value",0.966
same,normalized growth,"S. cerevisiae deletion strains, locus YDR477W, strain SNF1, stronger effect = lower value",0.979
same,normalized growth,"S. cerevisiae deletion strains, locus YER123W, strain YCK3, stronger effect = lower value",1.01
same,normalized growth,"S. cerevisiae deletion strains, locus YER133W, strain GLC7, stronger effect = lower value",0.982
same,normalized growth,"S. cerevisiae deletion strains, locus YFL009W, strain cdc4, stronger effect = lower value",0.97
same,normalized growth,"S. cerevisiae deletion strains, locus YFL029C, strain CAK1, stronger effect = lower value",0.97
same,normalized growth,"S. cerevisiae deletion strains, locus YFR003C, strain YPI1, stronger effect = lower value",0.98
same,normalized growth,"S. cerevisiae deletion strains, locus YFR019W, strain FAB1, stronger effect = lower value",0.975
same,normalized growth,"S. cerevisiae deletion strains, locus YFR028C, strain CDC14, stronger effect = lower value",0.973
same,normalized growth,"S. cerevisiae deletion strains, locus YGR040W, strain KSS1, stronger effect = lower value",0.96
same,normalized growth,"S. cerevisiae deletion strains, locus YGR052W, strain FMP48, stronger effect = lower value",1.09
same,normalized growth,"S. cerevisiae deletion strains, locus YGR092W, strain DBF2, stronger effect = lower value",0.932
same,normalized growth,[2],0.752 (active)
same,normalized growth,"S. cerevisiae deletion strains, locus YHR079C, strain IRE1, stronger effect = lower value",0.913
same,normalized growth,"S. cerevisiae deletion strains, locus YHR082C, strain KSP1, stronger effect = lower value",1.01
same,normalized growth,"S. cerevisiae deletion strains, locus YHR205W, strain SCH9, stronger effect = lower value",0.986
same,normalized growth,"S. cerevisiae deletion strains, locus YIL147C, strain SLN1, stronger effect = lower value",0.976
same,normalized growth,"S. cerevisiae deletion strains, locus YJL095W, strain BCK1, stronger effect = lower value",0.979
same,normalized growth,"S. cerevisiae deletion strains, locus YJL128C, strain PBS2, stronger effect = lower value",0.963
same,normalized growth,"S. cerevisiae deletion strains, locus YJL157C, strain FAR1, stronger effect = lower value",1.01
same,normalized growth,"S. cerevisiae deletion strains, locus YJR016C, strain ILV3, stronger effect = lower value",0.969
same,normalized growth,"S. cerevisiae deletion strains, locus YJR066W, strain TOR1 (second series), stronger effect = lower value",0.999
same,normalized growth,"S. cerevisiae deletion strains, locus YJR066W, strain TOR1, stronger effect = lower value",1.03
same,normalized growth,"S. cerevisiae deletion strains, locus YKL048C, strain ELM1, stronger effect = lower value",0.967
same,normalized growth,"S. cerevisiae deletion strains, locus YKL067W, strain YNK1, stronger effect = lower value",0.99
same,normalized growth,"S. cerevisiae deletion strains, locus YKL101W, strain HSL1, stronger effect = lower value",0.981
same,normalized growth,"S. cerevisiae deletion strains, locus YKL193C, strain SDS22, stronger effect = lower value",0.971
same,normalized growth,"S. cerevisiae deletion strains, locus YKL203C, strain TOR2, stronger effect = lower value",1
same,normalized growth,"S. cerevisiae deletion strains, locus YLR113W, strain HOG1, stronger effect = lower value",0.878
same,normalized growth,"S. cerevisiae deletion strains, locus YLR133W, strain CKI1, stronger effect = lower value",0.989
same,normalized growth,"S. cerevisiae deletion strains, locus YLR403W, strain SFP1, stronger effect = lower value",0.954
same,normalized growth,"S. cerevisiae deletion strains, locus YML070W, strain DAK1, stronger effect = lower value",0.974
same,normalized growth,"S. cerevisiae deletion strains, locus YMR001C, strain CDC5, stronger effect = lower value",0.974
same,normalized growth,"S. cerevisiae deletion strains, locus YMR205C, strain PFK2 (second series), stronger effect = lower value",0.992
same,normalized growth,"S. cerevisiae deletion strains, locus YMR277W, strain FCP1, stronger effect = lower value",0.989
same,normalized growth,"S. cerevisiae deletion strains, locus YNL006W, strain LST8, stronger effect = lower value",0.966
same,normalized growth,"S. cerevisiae deletion strains, locus YNL020C, strain ARK1, stronger effect = lower value",0.972
same,normalized growth,"S. cerevisiae deletion strains, locus YNL161W, strain CBK1, stronger effect = lower value",0.971
same,normalized growth,"S. cerevisiae deletion strains, locus YNL183C, strain NPR1, stronger effect = lower value",0.926
same,normalized growth,"S. cerevisiae deletion strains, locus YNL207W, strain RIO2, stronger effect = lower value",0.983
same,normalized growth,"S. cerevisiae deletion strains, locus YNL222W, strain SSU72, stronger effect = lower value",0.966
same,normalized growth,"S. cerevisiae deletion strains, locus YNL307C, strain MCK1 (second series), stronger effect = lower value",0.988
same,normalized growth,"S. cerevisiae deletion strains, locus YOL078W, strain AVO1, stronger effect = lower value",0.975
same,normalized growth,"S. cerevisiae deletion strains, locus YOL136C, strain PFK27, stronger effect = lower value",0.968
same,normalized growth,"S. cerevisiae deletion strains, locus YOR061W, strain CKA2, stronger effect = lower value",0.966
same,normalized growth,"S. cerevisiae deletion strains, locus YOR119C, strain RIO1, stronger effect = lower value",1.08
same,normalized growth,"S. cerevisiae deletion strains, locus YOR231W, strain MKK1, stronger effect = lower value",0.955
same,normalized growth,"S. cerevisiae deletion strains, locus YOR329C, strain SCD5, stronger effect = lower value",0.971
same,normalized growth,"S. cerevisiae deletion strains, locus YPL031C, strain PHO85, stronger effect = lower value",0.985
same,normalized growth,"S. cerevisiae deletion strains, locus YPL153C, strain RAD53, stronger effect = lower value",0.962
same,normalized growth,"S. cerevisiae deletion strains, locus YPL204W, strain HRR25, stronger effect = lower value",0.964
same,normalized growth,"S. cerevisiae deletion strains, locus YPL209C, strain IPL1, stronger effect = lower value",0.973
same,normalized growth,"S. cerevisiae deletion strains, locus YPL256C, strain CLN2, stronger effect = lower value",0.926
same,normalized growth,"S. cerevisiae deletion strains, locus YPR025C, strain CCL1, stronger effect = lower value",0.97
same,normalized growth,"S. cerevisiae deletion strains, locus YPR106W, strain ISR1, stronger effect = lower value",0.971
same,normalized growth,"S. cerevisiae deletion strains, locus YPR111W, strain DBF20, stronger effect = lower value",0.965
same,normalized growth,"S. cerevisiae deletion strains, strain NNK1, stronger effect = lower value",0.951
same,normalized growth,"S. cerevisiae deletion strains, strain TSCII, stronger effect = lower value",0.964
Cc1nn(-c2ccccc2)nc1-c1nnc(-c2ccc(Cl)cc2)o1,normalized growth,[3],1.02
same,normalized growth,[4],1.01
same,normalized growth,[5],0.986
same,normalized growth,[1],0.995
same,normalized growth,[6],1
same,normalized growth,[7],1
same,normalized growth,[8],1.01
same,normalized growth,[9],0.993
same,normalized growth,"S. cerevisiae deletion strains, locus YGR229C, strain SMI1, stronger effect = lower value",1.01
same,normalized growth,[2],1.03
same,normalized growth,[10],1.04
same,normalized growth,[11],1.02
same,normalized growth,[12],1
same,normalized growth,[13],1.01
same,normalized growth,[14],1.04
same,normalized growth,[15],1.02
same,normalized growth,[16],1.03
same,normalized growth,[17],1.03
same,normalized growth,[18],1.04
same,normalized growth,[19],0.998
same,normalized growth,[20],1.05
same,normalized growth,"S. cerevisiae deletion strains, locus YMR307W, strain GAS1, stronger effect = lower value",1.07
same,normalized growth,[21],1
same,normalized growth,[22],1.01
same,normalized growth,[23],0.988
same,normalized growth,[24],1.03
same,normalized growth,[25],1.01
same,normalized growth,[26],1
same,normalized growth,[27],0.98
same,normalized growth,[28],1.01
FC(F)(F)Oc1ccccc1-c1nnc(-c2ccc(Cl)cc2)o1,normalized growth,[3],0.946
same,normalized growth,[4],0.968
same,normalized growth,[1],0.971
same,normalized growth,[6],0.963
same,normalized growth,[7],0.912
same,normalized growth,[8],0.931
same,normalized growth,[9],0.934
same,normalized growth,[2],0.442 (active)
same,normalized growth,[10],0.924
same,normalized growth,"S. cerevisiae deletion strains, locus YJL187C, strain SWE1, stronger effect = lower value",0.957
same,normalized growth,[11],0.975
same,normalized growth,[12],0.87 (active)
same,normalized growth,[13],0.9 (active)
same,normalized growth,[14],0.874
same,normalized growth,[15],0.95
same,normalized growth,[16],0.68 (active)
same,normalized growth,[17],0.963
same,normalized growth,[18],0.878
same,normalized growth,[19],0.966
same,normalized growth,[20],0.948
same,normalized growth,[21],0.976
same,normalized growth,[22],0.872
same,normalized growth,[23],0.944
same,normalized growth,[24],0.837 (active)
same,normalized growth,[29],0.767
same,normalized growth,[25],0.851
same,normalized growth,[26],0.852 (active)
same,normalized growth,[27],0.73
same,normalized growth,[28],0.94
O=S(=O)(NCc1ccc2c(c1)OCO2)c1ccc(F)c(Cl)c1,normalized growth,[3],0.98
same,normalized growth,[4],0.94
same,normalized growth,[5],0.977
same,normalized growth,[1],0.925
same,normalized growth,[7],0.913
same,normalized growth,[8],0.965
same,normalized growth,[9],0.96
same,normalized growth,[2],0.779
same,normalized growth,[10],0.948
same,normalized growth,[11],0.968
same,normalized growth,[12],0.937
same,normalized growth,[14],0.757 (active)
same,normalized growth,[15],0.951
same,normalized growth,[16],0.991
same,normalized growth,[17],0.683 (active)
same,normalized growth,[18],1
same,normalized growth,[19],0.962
same,normalized growth,[20],0.965
same,normalized growth,"S. cerevisiae deletion strains, locus YNL128W, strain TEP1, stronger effect = lower value",0.957
same,normalized growth,[21],0.971
same,normalized growth,[22],0.943
same,normalized growth,[23],0.967
same,normalized growth,[24],0.954
same,normalized growth,[29],0.843
same,normalized growth,[25],0.995
same,normalized growth,[26],0.998
same,normalized growth,[27],0.784
